Measurements: PubChem BioAssay AID1159580 (chemical genetic matrix, 2015)
The campaign covered roughly 5,500 compounds. About 2,000 (36%) were called active. Not shown: some 18% with an inconclusive outcome. No stated cut-off is given here; in the data, active means normalized growth mostly below about 0.91 (no sharp cut-off); inconclusive means no clear call, values can overlap the other calls; inactive means mostly above about 0.92. This is one part of the list.

Assay: chemical genetic growth profiling, strain panel (AID 1159580);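 further: tested at 20 µM; growth read once vehicle control cultures reached saturation at 30 °C; 1 = growth at the plate median or of vehicle wells; lower values mean less growth of the strain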
Conditions: growth OD

Measured: normalized growth

c1ccc(OCCOc2ccccn2)nc1
inactive: S. cerevisiae deletion strains, locus YAL013W, strain DEP1, hits give low values 1.03 | S. cerevisiae deletion strains, locus YBR229C, strain ROT2, hits give low values 0.999 | S. cerevisiae deletion strains, locus YCL061C, strain MRC1, hits give low values 0.992 | S. cerevisiae deletion strains, locus YDL101C, strain DUN1, hits give low values 1.01 | S. cerevisiae deletion strains, locus YDL134C, strain PPH21, hits give low values 0.994 | S. cerevisiae deletion strains, locus YDR150W, strain NUM1, hits give low values 0.972 | S. cerevisiae deletion strains, locus YEL061C, strain CIN8, hits give low values 1 | S. cerevisiae deletion strains, locus YGR078C, strain PAC10, hits give low values 1 | S. cerevisiae deletion strains, locus YHR030C, strain SLT2, hits give low values 1.06 | S. cerevisiae deletion strains, locus YHR087W, strain rtc3, hits give low values 0.992 | S. cerevisiae deletion strains, locus YJR043C, strain POL32, hits give low values 0.995 | S. cerevisiae deletion strains, locus YJR075W, strain HOC1, hits give low values 1 | S. cerevisiae deletion strains, locus YKL190W, strain CNB1, hits give low values 0.998 | S. cerevisiae deletion strains, locus YLR039C, strain RIC1, hits give low values 0.999 | S. cerevisiae deletion strains, locus YLR058C, strain SHM2 (second series), hits give low values 0.996 | S. cerevisiae deletion strains, locus YLR085C, strain ARP6, hits give low values 1 | S. cerevisiae deletion strains, locus YLR262C, strain YPT6, hits give low values 1.05 | S. cerevisiae deletion strains, locus YML094W, strain GIM5, hits give low values 1.01 | S. cerevisiae deletion strains, locus YMR219W, strain ESC1, hits give low values 1.01 | S. cerevisiae deletion strains, locus YMR263W, strain SAP30, hits give low values 0.985 | S. cerevisiae deletion strains, locus YMR307W, strain GAS1, hits give low values 0.959 | S. cerevisiae deletion strains, locus YNL128W, strain TEP1, hits give low values 1 | S. cerevisiae deletion strains, locus YNL153C, strain GIM3, hits give low values 0.997 | S. cerevisiae deletion strains, locus YNL298W, strain CLA4 (second series), hits give low values 0.978 | S. cerevisiae deletion strains, locus YNL322C, strain KRE1, hits give low values 1.01 | S. cerevisiae deletion strains, locus YNR030W, strain Alg12, hits give low values 1 | S. cerevisiae deletion strains, locus YPL055C, strain LGE1, hits give low values 0.982 | S. cerevisiae deletion strains, locus YPL241C, strain CIN2, hits give low values 0.988 | S. cerevisiae deletion strains, locus YPR135W, strain CTF4, hits give low values 1.13 | S. cerevisiae strains, strain wild type, hits give low values 1
